High-throughput results as filed in PubChem.
Most compounds without a hit are left out; they make up all but 19% or so of the library.
IL-1B inflam inh: inhibitors of inflammasome signaling (IL-1 beta secretion). 360,000 tested, 4.7% active. activity change, % at 57.5 µM. THP-1 LPS/ATP IL-1B secretion, AlphaLISA, 16 h; stronger effect = lower value; in the data active means activity change below about -50%; inconclusive means mostly about -30% to -49%; further: on the % scale 0 is the no-effect control and ±100 the full control effect
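THP-1 cells pretreated 1 hr with compounds (up to 57.5 uM final), then stimulated with LPS (250 ng/mL final) plus ATP (1.25 mM final); secreted IL-1B measured by AlphaLISA after 16 hr, decreased signal indicating inhibition.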
TGFb SMAD3 inh: inhibitors of TGF-b signaling. HepG2 CAGA-GFP TGF-b/SMAD3 reporter, GFP fluorescence, 18 h; TGF-beta stimulated, 500 pg/mL final. 410,000 tested, 1.2% active. Potency, µM (titrated, usually from 46.1 µM), for the others: top-dose activity, negative = inhibition, most hits filed as inhibitors. AID 588855; further: potency means the concentration at half of the fitted maximal effect; on the % scale 0 is the no-effect control and ±100 the full control effect; nearly all actives have a fitted effect of over 65% in size
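Read-out: total well GFP (ex488/em500-530) summed from mean per-cell fluorescence. Cells: HEPG2 CAGA-GFP, 1% FBS DMEM, 18 h at 37 degrees C with 500 pg/mL final TGF-beta. Unstimulated wells served as the full-inhibition control; stimulated DMSO wells = 0%.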
HepG2 tox: kills HepG2 cells in TGF-b inhibitor counter-screen; HepG2 CAGA-GFP viability, ATP luminescence, 18 h; Potency, µM (titrated, usually from 46.1 µM), without a hit: top-dose activity change, negative = cytotoxicity, usual class: cytotoxic; 410,000 tested, 0.76% active; AID 588856; further: potency means the concentration at half of the fitted maximal effect
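HepG2 CAGA-GFP cells (1000/well, DMEM with 1% FBS) received compound, then TGF-beta at 500 pg/mL final, and were incubated 18 hours at 37 degrees C. Viability was read by CellTiter-Glo luminescence. Media-only wells were set as complete cell-killing and DMSO as no toxicity.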
DT40 TDP1 no CPT: qHTS for Inhibitors of human tyrosyl-DNA phosphodiesterase 1 (TDP1): qHTS in cells in absence of CPT. 420,000 tested, 15% active. Potency, µM (doses to about 46.2 µM), inactives show top-dose activity change, negative = growth inhibition, usual class: inhibitors. DT40 Tdp1-/- hTDP1 cells, no CPT, ATP luminescence, 48 h; further: potency means the concentration at half of the fitted maximal effect; on the % scale 0 is the no-effect control and ±100 the full control effect; nearly all actives have a fitted effect of over 55% in size
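DT40 Tdp1-/-;hTDP1 cells, no CPT (DMSO vehicle only), 400 cells/well; compounds pin-transferred; ≥48 hr, 37 °C; CellTiter-Glo 30 min RT dark, luminescence read.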
DT40 TDP1 CPT: DT40-hTDP1 cell growth loss with CPT; 420,000 tested, 12% active; chicken DT40 Tdp1-/-;hTDP1 cells + 20 nM CPT, ATP luminescence, 48 h; AID 686979; Potency, µM (titrated, usually from 46.2 µM), inactives show top-dose activity change, negative = growth inhibition, actives largely listed as inhibitors; further: potency means the concentration at half of the fitted maximal effect; on the % scale 0 is the no-effect control and ±100 the full control effect; nearly all actives have a fitted effect of over 55% in size
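Chicken DT40 Tdp1-/- cells complemented with human TDP1, 400 cells/well, exposed to compounds plus 20 nM camptothecin for at least 48 h at 37 C; viability read as ATP content by CellTiter-Glo luminescence.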
ASM inhibitor: human S-ASM enzyme inhibition; AID 504937; Potency, µM (titrated, usually from 57.5 µM), for inactives: top-dose activity change, negative = inhibition, hits mostly inhibitors; placental ASM, HMU-PC fluorogenic substrate, 60 min; 340,000 tested, 0.006% active; P17405; further: potency means the concentration at half of the fitted maximal effect
Target sequence (P17405 47-631 limits assumed): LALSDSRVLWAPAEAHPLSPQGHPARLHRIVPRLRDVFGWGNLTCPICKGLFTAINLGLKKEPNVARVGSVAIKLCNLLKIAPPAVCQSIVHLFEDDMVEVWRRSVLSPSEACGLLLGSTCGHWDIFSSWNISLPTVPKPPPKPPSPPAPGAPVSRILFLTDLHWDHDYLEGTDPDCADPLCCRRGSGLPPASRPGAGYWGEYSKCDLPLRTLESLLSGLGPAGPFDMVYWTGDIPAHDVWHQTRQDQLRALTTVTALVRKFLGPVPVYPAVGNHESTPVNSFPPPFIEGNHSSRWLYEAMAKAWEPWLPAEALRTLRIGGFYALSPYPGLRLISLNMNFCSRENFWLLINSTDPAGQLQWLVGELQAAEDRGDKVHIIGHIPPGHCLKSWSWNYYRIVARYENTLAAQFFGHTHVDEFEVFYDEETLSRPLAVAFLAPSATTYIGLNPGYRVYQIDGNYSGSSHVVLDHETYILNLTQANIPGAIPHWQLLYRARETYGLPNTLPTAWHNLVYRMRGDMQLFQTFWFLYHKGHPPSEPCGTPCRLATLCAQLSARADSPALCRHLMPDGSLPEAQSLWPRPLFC
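Fluorescence read-out (Ex 386 nm, Em 447 nm) after stopping the reaction at pH 10. Enzyme: ASM from human placenta; substrate HMU-PC0, 9 uM final; 60 min, 37 °C. Compound preincubation 10 min, ambient temperature.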
Numbers without * were called inactive; ? = inconclusive; . = no result shown. Unless noted, the call rests on the fitted dose curve; in most records, active means well fitted curve in the direction sought with a large enough effect; inconclusive means small, poorly fitted or top-dose-only effect, or another doubt; inactive means no such curve, though single readings can be large; an effect the other way counts as inactive or inconclusive.

SMILES	IL-1B inflam inh	TGFb SMAD3 inh	HepG2 tox	DT40 TDP1 no CPT	DT40 TDP1 CPT	ASM inhibitor
COc1ccc(CCN2CC(C(=O)N(C)C3CCOCC3)CCC2=O)cc1 (centres undefined)	?	-15%	10%	4%	-6%	-1%
COCc1cc(C)nc(SCC(=O)Nc2nc(C)cs2)c1C#N	-8	18%	-4%	16µM*	?	15%
CC(C)(C)OC(=O)N/N=C\c1ccc([N+](=O)[O-])s1	-19	-20%	-13%	?	-1%	0%
CCc1cccc(C)c1NC(=O)c1cc(S(=O)(=O)N2CCCCCC2)cn1C	.	0%	1%	?	?	.
O=C(NCc1ccco1)C1Cc2c(-c3cccc(F)c3)ccnc2O1 (centres undefined)	17	-18%	-21%	1.3µM*	0.82µM*	.
COc1cc(Cl)c(NS(=O)(=O)c2ccc(-c3coc(C)n3)cc2)c(OC)c1	.	-16%	-22%	4.1µM*	3.7µM*	.
COC(=O)c1cccc(C23CC4(C2)[C@H](CN(Cc2cccnc2)[C@@H]4c2ccccc2)C3c2ccc(Cl)nc2)c1 (some centres undefined)	32	?	2%	?	?	-2%
CCN(c1ccccc1)S(=O)(=O)c1ccc(OC)c(NC(=O)CN(C)C)c1	1	-10%	-21%	?	?	10%
O=c1c2c3c(sc2n(CCN2CCCCC2)c(=O)n1Cc1ccco1)CCCCC3	-20	19%	-25%	18µM*	13µM*	-4%
Cc1ccccc1C(=O)NC1CCN(CC(=O)NCc2cccs2)CC1	-12	-11%	-10%	6%	1%	3%
COc1ccccc1N1CCN(C(=O)c2cnc(N3CCOCC3)c3ccccc23)CC1	.	-17%	-13%	16µM*	?	.
CC(C(=O)Nc1ccc(OC(F)(F)F)cc1)N1Cc2ccccc2C1=O (centres undefined)	.	-6%	-11%	-26%	-20%	.
Cc1cc(C(=O)CSc2nc3ccccc3[nH]2)c(C)n1CC1CCCO1 (centres undefined)	-7	?	-2%	5.2µM*	7.3µM*	1%
CCc1nc2c(OCC3COc4ccccc4O3)cccn2c1N(C)C(=O)c1cccc(OC)c1 (centres undefined)	-11	-1%	-15%	?	?	.
CC1CCCCN1C(=O)CSc1nnc(-c2ccc(Cl)s2)o1 (centres undefined)	-8	3%	-21%	29µM*	?	-1%
O=C(c1ccc(S(=O)(=O)N2CCOCC2)cc1)N1CCN(S(=O)(=O)c2ccc(Cl)s2)CC1	-1	2%	19%	16µM*	?	-1%
COc1ccccc1OCCCn1c(C)c(C#N)c2ccccc21	-11	-7%	-4%	26µM*	21µM*	-5%
Cc1ccc(NC2=C/C(=N\S(=O)(=O)c3cccs3)c3ccccc3C2=O)c(C)c1	-97*	2.5µM*	4.5µM*	2.6µM*	2.6µM*	-14%
CCOc1ccccc1OCC(=O)Nc1cc(S(=O)(=O)N2CCCCC2)ccc1OC	13	1%	8%	?	?	8%
COc1ccc(NC(=S)NNc2ccc(S(=O)(=O)Nc3ccccc3C(=O)O)cc2[N+](=O)[O-])cc1	-4	0%	0%	1%	?	-28%
Cc1ccc(CN2C(=O)N/C(=C\c3ccc(N4CCOCC4)cc3)C2=O)cc1	5	-12%	-3%	?	-28%	176%
Cc1ccc2c(COC(=O)c3ccccc3Cl)cc(=O)oc2c1	2	2%	-16%	-9%	9%	1%
